Screen size: about 320,000 compounds; about 2,100 (0.66%) were called active. Not shown: some 53% with an inconclusive outcome. The call rests on the fitted dose curve; in most records, active means well fitted inhibition curve with a large enough effect in the signal ratio, with a control signal flat (not every such curve was filed as active); inconclusive means small, poorly fitted or top-dose-only effect, or effect the other way, or a change in a side signal; inactive means flat fitted curve, though single readings scatter; the % refers to the signal ratio. For the sample, actives were picked, then their nearest neighbours and some compounds at random.
Potency means the concentration at half of the fitted maximal effect.

A short description of this assay: qHTS Assay for Lipid Storage Modulators in Drosophila S3 Cells.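 On cell number change: cells counted by Cell Tracker Red CMTPX staining in the red channel.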 On lipid storage change, negative = inhibition: on the % scale 0 is the no-effect control and ±100 the full control effect. Particulars: BODIPY lipid droplet fluorescence, 18-24 h, cells fed with added oleic acid; cell number change: measured here: cell count max response; series mostly up to 46.1 µM; lipid storage change, negative = inhibition: at the top concentration. In a few lines: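 Drosophila S3 cells got compounds at several concentrations plus oleic acid (400 uM solution). Laser-scanning cytometry with 488 nm excitation read lipid droplets at 500-530 nm and cells at 575-640 nm. Percent activity was relative to 20 uM Triacsin C.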
In the case of `COc1ccc(-n2c(=O)cc(N3CCN(Cc4ccccc4)CC3)[nH]c2=O)cc1`, the “lipid storage change, negative = inhibition” value was -0.394% (inactive) and the cell number change is -3.15%.

For the compound `O=C(Cc1ncc(C(F)(F)F)cc1Cl)NNc1cccc(F)n1`, the “lipid storage change, negative = inhibition” value is -0.459% (inactive) and the cell number change is 2.59%.

For the compound `COc1ccc(OC)c(CCNC(=O)Cn2cccc2C(=O)c2ccccc2)c1`, the call was inactive.

As to `CC(=O)Nc1ccc(OCC(O)Cn2c3ccccc3c3ccccc32)c(C)c1` (configuration not stated), the “lipid storage change, negative = inhibition” value is -3.13% (inactive) and the cell number change came out at -16.4%.

Turning to `Nc1c(C(=O)Nc2ccc(S(=O)(=O)N3CCCC3)cc2)sc2nc3cc4c(cc3cc12)CCC4`, the “lipid storage change, negative = inhibition” value was -10.7% (inactive) and the cell number change worked out at 6.36%.

In the case of `COc1ccc(CC(=O)Nc2nc(-c3ccc(F)c(F)c3)cs2)cc1OC`, the Potency was 6.51 µM (active) and the cell number change is 21%.

With `O=C(NCc1ccccn1)Nc1cc(Cl)cc(Cl)c1`, the “lipid storage change, negative = inhibition” value was -7.61% (inactive) and the cell number change was 7.72%.

On to `COc1ccc(CNC(=O)CSc2nccn(-c3ccc(F)c(F)c3)c2=O)cc1`, for which the cell number change is 17.2% and the lipid storage change, negative = inhibition is -25.5% [at 0.0737 µM] (inactive).

For the compound `Cc1ccc(S(=O)(=O)N2CCN(C(=O)CN3CCc4ccccc4C3)CC2)cc1`, the compound was classed as inactive and the cell number change turned out to be 21.3%.

In the case of `CC1CCc2nn(CC(=O)NCc3ccco3)cc2C1` (configuration not stated), the “lipid storage change, negative = inhibition” value was 8.35% (inactive) and the cell number change is -0.142%.

On to `COc1ccc(CN(CC(=O)NCc2ccc(F)cc2)C(=O)CCC(=O)Nc2cc(C)ccn2)cc1`, for which the Potency was 23.1 µM (active) and the cell number change is 6.52%.

Turning to `Cc1ccccc1-n1c(SCC(=O)O)nc2sc3c(c2c1=O)CCCC3`, the “lipid storage change, negative = inhibition” value was 3.4% (inactive).

As to `Cc1cccc(OCC(=O)N2CCN(C(=O)c3ccc([N+](=O)[O-])cc3)CC2)c1`, the “lipid storage change, negative = inhibition” value is 9.63% (inactive) and the cell number change turned out to be 2.07%.

For `CCOC(=O)c1c(NC(=O)COC(=O)Cn2c(C(F)(F)F)nc3ccccc32)sc(C)c1C`, the “lipid storage change, negative = inhibition” value was 0.975% (inactive) and the cell number change was 2.48%.

On to `CCn1c(SCC(=O)Nc2nccs2)nnc1-c1ccc(C)cc1`, for which the “lipid storage change, negative = inhibition” value was -3.09% (inactive) and the cell number change is -13.5%.

Consider `CCc1cc2c(-c3ccccc3)cc(=O)oc2cc1OCC(=O)NCC1CCC(C(=O)O)CC1` (configuration not stated), for which the “lipid storage change, negative = inhibition” value was -3.52% (inactive) and the cell number change is 22.7%.

On to `O=C(Nc1cccc(F)c1)NC1CCCCCCC1`, for which the Potency is 14.6 µM (active) and the cell number change was 14.2%.

Turning to `CSc1nc(-c2ccc(Cl)cc2Cl)[nH]c(=O)c1C#N`, the Potency was 32.6 µM (active) and the cell number change came to -67%.

Consider `O=S(=O)(N/N=C\C=C\c1ccccc1)c1ccc(Cl)cc1`, for which the Potency was 11.6 µM (active) and the cell number change is -34.4%.

On to `O=C(Cc1ccccc1)c1ccc2c(c1)OCCO2`, for which the “lipid storage change, negative = inhibition” value was 2.3% (inactive) and the cell number change is 9.53%.

For the compound `Cc1cnc(C(=O)NNC(=O)c2ccc(Br)cc2)cn1`, the “lipid storage change, negative = inhibition” value is 14.5% (inactive).

Consider `COc1ccc(-c2cc(C(=O)N3CCOCC3)no2)cc1OC`, for which the “lipid storage change, negative = inhibition” value is 10.4% (inactive) and the cell number change was -3.96%.

Regarding `Cc1ccccc1/C=N/n1c(COc2ccccc2)n[nH]c1=S`, the “lipid storage change, negative = inhibition” value was 13.7% (inactive) and the cell number change is 4.96%.

Take `CCc1ccccc1N(CC(=O)NCC1CCCO1)C(=O)CCC(=O)Nc1cc(C)on1` (configuration not stated): the Potency was 25.9 µM (active) and the cell number change is 7.08%.

Turning to `COc1ccc(NC(=O)Cn2nnc(C(=O)NCCc3ccccc3)c2N)c(OC)c1`, the result was inactive and the cell number change was 6.1%.

`C/C(=C\C(=S)Nc1ccccc1)Nc1ccccc1`: the “lipid storage change, negative = inhibition” value was 0.0435% (inactive) and the cell number change is -10.3%.

On to `CCOc1ccccc1CNC(=O)CCCn1ncn2c(cc3occc32)c1=O`, for which the Potency is 29.1 µM (active) and the cell number change amounted to -5.42%.

Consider `O=C1CN(c2nc(-c3cccs3)nc3sc4c(c23)CCCC4)CCN1`, for which the Potency is 1.64 µM (active) and the cell number change was found to be -27.1%.

Turning to `Cc1cc([N+](=O)[O-])nn1CCC(=O)Nc1nccs1`, the “lipid storage change, negative = inhibition” value is 15% (inactive) and the cell number change was 0.24%.

For `CC1Sc2ccc(S(=O)(=O)NCCc3ccccc3)cc2NC1=O` (configuration not stated), the compound was called inactive and the cell number change was -2.36%.

For the compound `Cc1cccc(OCC(=O)O/N=C(\N)c2ccccn2)c1C`, the “lipid storage change, negative = inhibition” value is -9.68% (inactive) and the cell number change is -6.52%.

In the case of `COCCNc1nc(CSc2ccccc2)nc2sc(C)c(C)c12`, the “lipid storage change, negative = inhibition” value is 11.7% (inactive) and the cell number change was found to be 2.1%.

For `CN(C)CCOc1ccc(C(C)(C)c2ccccc2)cc1`, the compound was classed as inactive and the cell number change was 10.7%.

As to `C[C@H]1CC[C@@]2(O[C@@H](CCO)C[C@@H](O)[C@@H]2O)O1`, the “lipid storage change, negative = inhibition” value was -0.85% (inactive) and the cell number change is 10.3%.

As for `CC(C)C(c1nnnn1Cc1ccco1)N1CCC(C(N)=O)CC1` (configuration not stated), the call was inactive and the cell number change is -12.1%.

In the case of `C=C(C)Cn1c(SCC(=O)O)nnc1-c1ccc(C(C)(C)C)cc1`, the Potency was 29.1 µM (active) and the cell number change is -3.69%.

With `Cc1nnc(SCC(=O)Nc2ccc(N3CCOCC3)cc2)n1-c1ccccc1`, the “lipid storage change, negative = inhibition” value is -19.7% (inactive) and the cell number change came out at -17.5%.

Take `Cc1ccc(S(=O)(=O)N2CCN(C3CCN(Cc4ccccc4)CC3)CC2)cc1`: the “lipid storage change, negative = inhibition” value was 6.16% (inactive) and the cell number change is -12.2%.

On to `CC(O)CNC12CC3CC(CC(C3)C1)C2` (configuration not stated), for which the “lipid storage change, negative = inhibition” value is -12.7% (inactive).

On to `Cc1cc(C)nc(Sc2ccc([N+](=O)[O-])cc2[N+](=O)[O-])n1`, for which the Potency was 16.4 µM (active) and the cell number change is -6.83%.

As to `O=C(O)CN1C(=O)NC2(CCCc3ccccc32)C1=O` (configuration not stated), the result was inactive and the cell number change was 8.55%.

With `O=C(NC1(N2CCOCC2)CC1)c1ccc(Cl)cc1`, the “lipid storage change, negative = inhibition” value is 6.65% (inactive) and the cell number change was 10.5%.

`CCc1ccccc1Nc1nc(N)nc(COC(=O)CCS(=O)(=O)c2ccccc2)n1`: the compound was called inactive.

`CCCN1CCc2c(sc(NC(=O)c3ccc(S(=O)(=O)N4CCN(C(=O)OCC)CC4)cc3)c2C(N)=O)C1`: the “lipid storage change, negative = inhibition” value is -19.6% (inactive) and the cell number change was -7.97%.

For `O=C(COC(=O)C1CC2C=CC1C2)NCc1ccccc1Cl` (configuration not stated), the “lipid storage change, negative = inhibition” value was 10.6% (inactive) and the cell number change was determined as 9.83%.

On to `C=CCn1cccc(C(=O)Nc2ccc(C)cc2)c1=O`, for which the “lipid storage change, negative = inhibition” value was 15.4% (inactive) and the cell number change was found to be 10.2%.

Regarding `COc1cc(NC(=O)c2cccnc2)c(OC)cc1NC(=O)c1ccc(Br)cc1`, the compound was called inactive and the cell number change was 15.3%.

In the case of `CC(=O)Nc1sc(C)c(C)c1CN1CCN(S(=O)(=O)c2ccccc2)CC1`, the compound was classed as inactive.

Turning to `CCOC(=O)C(NC(=O)Nc1ccc(O)cc1)(c1ccccc1)C(F)(F)F` (configuration not stated), the “lipid storage change, negative = inhibition” value was 2.59% (inactive) and the cell number change is 14.8%.

For the origin of these results see PubChem BioAssay AID2685 (National Center for Advancing Translational Sciences (NCATS), 2010).
